mHTT CaM bind: mutant huntingtin-calmodulin interaction inhibitors – biochemical, AlphaScreen, primary screen; 3.6% of 190,000 active; inhibition, % at 15 µM; AID 1671202, 2021; AlphaScreen His-mHTT/GST-CaM binding, luminescence;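 also: 0% = both proteins with DMSO and 100% = one protein alone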
Pf apPOL inh: Pf-apPOL inhibitors, biochemical, fluorescence. Plasmodium falciparum apicoplast DNA polymerase (apPOL). Recombinant Pf-apPOL, molecular beacon fluorescence, 1.5 h. inhibition, % at 10 µM. 0.25% of 210,000 active
Numbers without * were called inactive; . = not tested or not shown. This is a sample that favours compounds with a hit; in the whole collection about 3.5% have one here. Rule as the data show it: active = inhibition above about 50%; inactive = the rest.

SMILES | mHTT CaM bind | Pf apPOL inh
COc1ccccc1-c1cc(C(=O)NCc2ccccn2)n(C)n1 | 100* | -21
O=c1c(S(=O)(=O)N2CCCCCC2)cccn1Cc1ccc(F)cc1 | -8 | -2
COc1cccc(C(C)NC(=O)C2CCN(Cc3cn(C)c4ccccc34)CC2)c1 (centres undefined) | 2 | -7
CN(Cc1ccccc1)C(=O)C1CC(=O)N(CCc2c[nH]c3ccc(Cl)cc23)C1 (centres undefined) | 62* | 5
CCOc1ccc(N=C2C(=O)N(CN3CCCCC3)c3ccccc32)cc1 | 65* | 12
CC1=NN(c2cccc(Br)c2)C(=O)/C1=C/c1ccc(N(C)C)cc1 | 24 | -5
O=C1c2cccnc2C(=O)N1c1ccc(-c2ccc([N+](=O)[O-])cc2)cc1 | 1 | -6
N#CSC(CS(=O)(=O)c1ccccc1)c1ccccc1 (centres undefined) | -10 | -7
O=C(O)C1CN(C(=O)c2c[nH]c3ccccc23)C1 | -19 | -1
COc1ccccc1NS(=O)(=O)c1ccc2[nH]c3c(c2c1)CCCCC3 | 97* | -2
O=C(NCCNc1ccc(Nc2ccccn2)nn1)c1ncccn1 | 100* | -1
N#CC1=C(N)Oc2n[nH]c(C34CC5CC(CC(C5)C3)C4)c2C1c1ccc(O)cc1 (centres undefined) | 29 | 8
COC(=O)C1CN(Cc2ccc(F)cc2)CCS(=O)(=O)N1Cc1ccc(F)cc1 (centres undefined) | 18 | -7
CC1=CC(=Nc2c(C)n(C)n(-c3ccccc3)c2=O)C(C)=CC1=O | 16 | -2
COc1ccc(N=C2NC(=O)/C(=C\c3ccco3)S2)cc1 | 43 | -21
COc1ccc(/C=C2\N=C(c3ccc(C)c(C)c3)OC2=O)cc1 | 0 | 24
CCn1cnc2ccc(-c3noc(-c4ccccc4)n3)cc21 | 28 | -19
CCCC1c2cccn2CCN1C(=O)Nc1ccc(C)c(Cl)c1 (centres undefined) | 80* | -7
CC(=O)Nc1nc(-c2ccccc2)c(-c2ccccc2)o1 | 24 | -6
Cc1ccc(S(=O)(=O)N2CCN(c3ccc(F)c(Cl)c3)C(=O)C2C)cc1 (centres undefined) | -5 | -4
COc1ccc(CCS(=O)(=O)NCC2(c3ccc(F)cc3)CC2)cc1 | -12 | -4
Cn1c(=O)c2c(nc3n(CCN4CCOCC4)c(C(C)(C)C)cn23)n(C)c1=O | -5 | -1
O=C(Cn1cnc2sc3c(c2c1=O)CCCC3)NCc1ccco1 | 10 | -3
COc1ccc(NCc2ccc([N+](=O)[O-])s2)cc1OC | 65* | 4
NC(=O)C1(c2ccccc2F)CC1 | 2 | -4
SMILES | mHTT CaM bind | Pf apPOL inh
Cc1ccc(-c2noc(CCn3nc(-c4ccccc4)ccc3=O)n2)cc1 | 17 | 0
CCCc1c(C)nc2c(C(=O)NCc3ccc(OC)cc3)c[nH]n2c1=O | 10 | -1
CCn1cc(CN2CCC(C(=O)NCc3cccc(OC)c3)CC2)c2ccccc21 | 12 | -4
CCc1nc(N2CCCC2=O)sc1C(=O)N1CCN(c2cc(C)ccc2C)CC1 | 95* | 0
O=S(=O)(c1ccc(F)cc1)N1CCC(CN2CCCCCC2)CC1 | 11 | -2
CCCOc1ccc(-c2noc(-c3cccs3)n2)cc1 | -8 | -6
CC(=O)NC1=NC(=O)/C(=C/c2c(C)n(Cc3ccc(F)cc3)c3ccccc23)S1 | 100* | -3
Cc1ccc(NC(=O)c2cccc(S(=O)(=O)Nc3cccc(C(=O)O)c3)c2)cc1 | -3 | -7
CCNC(=O)C1Cc2ccccc2N2CCN(c3cnccn3)CC12 (centres undefined) | 7 | -1
CCN1c2cc(C)ccc2-n2cccc2C12CCN(C(=O)NCC1CCCO1)CC2 (centres undefined) | 65* | 2
CCn1c(=O)c(N2CCN(C(=O)COc3ccc(Cl)cc3C)CC2)nc2ccncc21 | 61* | 4
COc1cc(/C=C2\CC/C(=C\c3ccc(O)c(OC)c3)C2=O)ccc1O | 61* | -3
COc1ccc(-c2ccc3nc(N4CCC(C(=O)NC(C)C)CC4)sc3n2)cc1 | 14 | -5
COc1cccc(C(=O)Oc2coc(CSc3nccc(C)n3)cc2=O)c1OC | 34 | -6
CC(C)CNC(=O)C1CCN(CC(C)C)CC1 | -9 | -8
CN(C)S(=O)(=O)N1CCC(Oc2cccc(-n3cnnn3)c2)CC1 | -9 | 4
O=C(Cn1ccc2ccccc21)NCCc1ccsc1 | -10 | -3
CCN1CCc2nc(-c3ccccc3)n(CC(=O)N3CCOc4ccc(C)cc43)c(=O)c2C1 | 42 | -2
CNC(=O)CN1C(=O)CC(C)(C)Sc2ccccc21 | -5 | -4
O=C(N=c1sccn1Cc1ccc(C(=O)N2CCCC2)cc1)c1ccccc1F | 7 | 58*
O=S(=O)(NCCc1ccc(Cl)cc1)c1ccc2nc(-c3ccccc3)[nH]c2c1 | 30 | -10
CC1CC(C)CN(C(=O)c2c(F)c(F)c(F)c(F)c2F)C1 (centres undefined) | -1 | 1
O=c1c2cn[nH]c2nc(SCc2ccc(C(F)(F)F)cc2)n1-c1ccccc1 | 63* | -16
COc1ccccc1OCC(=O)NCc1ccccn1 | 15 | -8
N#Cc1c(-c2ccco2)cc(-c2cccs2)[nH]c1=O | . | 83*
SMILES | mHTT CaM bind | Pf apPOL inh
O=C(O)CCCN1C(=O)CC(N2C(=O)C(=CC=Cc3ccccc3)SC2=S)C1=O (centres undefined) | 54* | -67
O=C(Nc1ccc2oc(-c3ccccc3Cl)nc2c1)c1cncc(Br)c1 | -8 | -22
Oc1oc(-c2ccccc2Br)nc1C=Nc1cccc(Cl)c1 | 4 | -5
CCCC(C)C(=O)Nc1ccc(OCC)cc1 (centres undefined) | 100* | 4
CCC(=O)N(CCC(c1ccc2c(c1)OCO2)c1ccccc1OC)Cc1ccc2c(c1)OCO2 (centres undefined) | 43 | 5
CCOc1cc(C(=O)Nc2ccc(NC(=O)c3ccccc3)cc2)cc(OCC)c1OCC | -6 | 10
Cc1c(Cl)c(C)c(C=O)c(O)c1Br | 79* | -3
O=C(NC1CCCCC1)C1CCCN(C(=O)c2ccc(F)c(F)c2)C1 (centres undefined) | 29 | -10
COC(=O)c1ccc(C(=O)N(CCn2cccn2)c2nc3c(C)cc(C)cc3s2)cc1 | 100* | -4
CC1=C(C(=O)Nc2ccccc2)C(c2ccc(OCc3ccccc3)cc2)n2nnnc2N1 (centres undefined) | 62* | -5
CN(CC1(C)CCOCC1)S(=O)(=O)c1ccc(F)c(F)c1 | -6 | 1
COc1cccc(N2CCN(c3nc(C(=O)N4CCC(C)CC4)cs3)CC2)c1 | 34 | -2
CCOc1ccc(-c2cccc(NC(=O)c3ccc(F)cc3F)c2)nn1 | -1 | 2
CN1CCCCC1=NCCCn1cnc2c1c(=O)[nH]c(=O)n2C | -3 | -4
CCCn1ncc(N2CCC(C(=O)N3CCN(CC)CC3)CC2)cc1=O | -4 | -5
COc1ccc(C2/C=C\CN(C(=O)C3CCCCC3)[C@@H](C)C(=O)N2Cc2ccc(F)cc2)cc1 (some centres undefined) | 33 | -3
CC1CCC(C(C)C)C(OCC(O)CN2CCN(Cc3ccccc3)CC2)C1 (centres undefined) | 21 | 0
COc1ccc(C2CC(c3c(-c4ccccc4)c4cc(Br)ccc4[nH]c3=O)=NO2)cc1 (centres undefined) | 15 | 6
CC(=O)Nc1ccc(O)c(C(=O)O)c1 | . | -4
OC(COc1ccc(C23CC4CC(CC(C4)C2)C3)cc1)CN1CCCCC1 (centres undefined) | 100* | 4
CCc1nc(C2CCCN(C(=O)Cc3c[nH]c4ccccc34)C2)n[nH]1 (centres undefined) | 61* | 12

Screening data deposited in PubChem BioAssay by University of Kansas High Throughput Screening Laboratory.
